Legend:
[1] = target: T1, Aspartate--tRNA(Asp/Asn) ligase (Mycobacterium tuberculosis (strain ATCC 25618 / H37Rv)) (UniProt P9WFW3); test: Assay for Asp RNA synthetase-1 from Mycobacterium tuberculosis; assay type: functional; set-up: scale not given: direction of the effect not stated beside the values; conditions: 30 µM; also: in the data most compounds retested in dose-response had high values
T1 sequence (whole entry): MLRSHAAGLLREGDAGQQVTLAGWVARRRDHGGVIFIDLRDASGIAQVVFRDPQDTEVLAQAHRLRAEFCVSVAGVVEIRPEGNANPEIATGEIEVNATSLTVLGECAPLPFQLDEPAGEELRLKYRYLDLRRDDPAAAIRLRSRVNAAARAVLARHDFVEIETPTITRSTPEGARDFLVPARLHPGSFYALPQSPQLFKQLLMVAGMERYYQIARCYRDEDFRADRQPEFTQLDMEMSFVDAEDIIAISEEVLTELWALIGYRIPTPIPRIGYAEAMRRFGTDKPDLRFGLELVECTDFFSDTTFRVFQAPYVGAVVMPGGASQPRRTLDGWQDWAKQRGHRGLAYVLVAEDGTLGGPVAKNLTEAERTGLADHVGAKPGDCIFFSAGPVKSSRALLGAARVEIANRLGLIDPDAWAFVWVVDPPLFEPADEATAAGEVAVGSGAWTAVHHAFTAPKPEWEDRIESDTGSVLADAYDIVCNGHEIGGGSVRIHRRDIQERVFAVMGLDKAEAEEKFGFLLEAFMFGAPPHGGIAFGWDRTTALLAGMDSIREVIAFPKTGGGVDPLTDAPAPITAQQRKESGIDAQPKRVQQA

[2] = target: Shiga toxin 2 (Escherichia coli O157:H7) (UniProt P09385+P09386); test: E. coli 0.157:H7 Shiga Toxin SOP - stx2 screening assay; assay type: functional; set-up: scale not given: direction of the effect not stated beside the values; conditions: 30 µM

Row | Structure (SMILES) | Percent Effect [1] | Percent Effect [2]
1 | CCOc1ncccc1C(=O)NCCN(CC)C1CC1 | 0.335% | 9.33%
2 | Cc1cc(NC(=O)CN2CCc3nn(C)c(=O)cc3C2)on1 | 11.6% | -13.1%
3 | Cc1ccccc1Cc1cnc(NC(=O)C2CNC(=O)N2)s1 (configuration not stated) | 6.1% | 3.51%
4 | CC(NC(=O)NCCCN(C)S(C)(=O)=O)c1ccncc1 (configuration not stated) | -2.98% | -9.54%
5 | CC(C)c1cc(C(=O)N(C)Cc2cccc3ncccc23)n(C)n1 | -4.72% | -15%
6 | CCS(=O)(=O)N1CCOC2(CCCN(c3ccc(C)nn3)C2)C1 (configuration not stated) | 3.41% | -15.9%
7 | CC(NC(=O)N(C)Cc1ccsc1)c1ccc2c(c1)NC(=O)CO2 (configuration not stated) | -2.41% | 18.1%
8 | CCN(CC)C(=O)CCc1c(C)nc2cc(O)nn2c1C | -1.56% | -6.53%
9 | CCC(CC)c1cc(C(=O)N2CCCC(n3cncn3)C2)on1 (configuration not stated) | -5.51% | -2.33%
10 | Cc1ccc(C(=O)N2CCc3c(CNS(C)(=O)=O)cncc3C2)o1 | 9.11% | -21%
11 | O=C(CS(=O)(=O)c1ccccc1Cl)NC1CCCCNC1=O (configuration not stated) | -8.65% | 4.72%
12 | CC(C(=O)NCc1ccnc(N(C)C)c1)n1cncn1 (configuration not stated) | 0.0335% | -9.74%
13 | Cc1cccc(N2CCN(CCNC(=O)c3ccnn3C)CC2)c1 | 5.62% | -28.1%
14 | CC(C)Nc1ncnc2c1CCN(C(=O)c1ccncc1F)CC2 | -1.6% | -6.39%
15 | NCc1cn(-c2ccccc2C(=O)NCc2cccc(Cl)c2)cn1 | -0.574% | 40.7%
16 | CCC1=N[C@@]2(CC[C@@H]3CN(S(=O)(=O)CC)C[C@@H]32)C(=O)N1CC(C)C | 2.06% | -9.69%
17 | CC(C)N(Cc1nc2c(cnn2C)c(=O)[nH]1)c1ccccc1 | -2.77% | 3.48%
18 | Cc1nc(CN(Cc2cccs2)C2CCS(=O)(=O)C2)oc1C (configuration not stated) | -1.77% | 34.6%
19 | CCc1nc2n(n1)CC(NCc1noc(-c3ccccc3)n1)CC2 (configuration not stated) | -2.95% | -17.9%
20 | CCOc1ccc(C2CC(=O)Nc3c2c(=O)nc2sccn32)cc1 (configuration not stated) | 0.813% | -16.9%
21 | CN(CC(=O)N1CCCC1Cn1cccn1)C1CC1 (configuration not stated) | -2.14% | 12.6%
22 | Cc1nc(C)n(C2CCCN(C(=O)CCc3ccncc3)C2)n1 (configuration not stated) | -6.6% | 11.7%
23 | CC(O)CN1CCN(Cc2csc(-c3ncccn3)n2)CC1 (configuration not stated) | 2.19% | -19.8%

Row | Structure (SMILES) | Percent Effect [1] | Percent Effect [2]
24 | Cc1cccc(-n2c(C)cc(C(=O)N3CCn4c(C)nnc4C3)c2C)c1 | 3.51% | 36.2%
25 | Cc1ccc(C(=O)N2CCO[C@H]3[C@@H](OCc4ccccn4)CC[C@@H]32)o1 | 6.63% | -6.16%
26 | O=C(NCC1CC1)C1CCC2(CCN(C(=O)c3ccccn3)CC2)O1 (configuration not stated) | -1.39% | 1.47%
27 | Cc1cnc2n(c1=O)C(CC(=O)NCc1cc(-c3cccs3)on1)CS2 (configuration not stated) | 1.62% | -30.9%
28 | COCC(=O)NC1CC2(CCN(Cc3ccco3)CC2)c2ccccc21 (configuration not stated) | 5.52% | -5.13%
29 | O=C(c1cnc(-c2cccs2)s1)N1CCCC(n2cccn2)C1 (configuration not stated) | 2.29% | 17.4%
30 | CC1=Nc2c(c(=O)[nH]n2C2CCCC2)C(c2cccc(O)c2)S1 (configuration not stated) | 0.174% | 10.3%
31 | Cc1cc2c(=O)n3c(nc2s1)CCN(C(=O)c1ccncc1)CC3 | 0.789% | 3.16%
32 | Cc1cnn(C2CCCN(C(=O)c3ccn(C)c(=O)c3)C2)c1 (configuration not stated) | -2.74% | 22%
33 | CCOc1cccc(CNc2ccccc2C(=O)OC)c1O | -5.37% | -53.6%
34 | O=C(Cc1ccccn1)N1CCN(CC2CC2)c2ncccc2C1 | 5.6% | -12.7%
35 | CNS(=O)(=O)c1cccc(C(C)NCc2cccc(OC)c2)c1 (configuration not stated) | 0.915% | -24.3%
36 | CC(C)CN1CCC(C(=O)Nc2cc(C(F)(F)F)c[nH]c2=O)CC1 | -2.61% | -33.9%
37 | Cc1cnccc1CN1C[C@@H](O)[C@H](Oc2ccccc2)C1 | 0.283% | -4.47%
38 | Cc1ccc(CNC(=O)NCCCn2nc3ccccn3c2=O)s1 | 7.2% | 0.512%
39 | CCn1cc(Br)c(C(=O)NCc2cccnc2)n1 | 7.19% | -69.5%
40 | CCO[C@H]1CO[C@@]2(CCCN(Cc3nc(C)cs3)C2)C1 | -4.51% | -13.5%
41 | O=C(c1ccc2c(c1)OCO2)N1CCCC(n2cccn2)C1 (configuration not stated) | 4.23% | 23.2%
42 | COCCN(C)Cc1ccc(OC)c(OC(F)F)c1 | 2.53% | -37.4%
43 | Cc1ccc(C(=O)N2C[C@H]3CCC[C@@]3(COCc3cccnc3)C2)s1 | 6.3% | -7.06%
44 | c1cnn(CCNCc2nnc(C3CC3)o2)c1 | -0.343% | -28.3%
45 | CCN1CC2(CC1=O)CN(Cc1ccco1)CCN(C(=O)N(C)C)C2 (configuration not stated) | -2.71% | -10.3%
46 | CCS(=O)(=O)c1ccccc1N1CCC(NC(=O)NC2CCCC2)CC1 | -3% | 7.11%

From ChEMBL document CHEMBL3988442, “University of Dundee, Small-Polar-MMV Screening Library” (2021)
